Test results from PMC4336329 (PLoS ONE, 2015).
The whole screen tested about 310,000 compounds, of which about 14,000 (4.5%) showed an effect of 50% or more. Effects have a minus sign here. The list comes from a sample in which strong results are over-represented; it also holds similar structures and randomly drawn compounds.

The compounds below were run against human ether-à-go-go-related gene (hERG) potassium channel (human, UniProt Q12809) (assay: primary screen, population patch clamp on CHO cells stably expressing hERG; higher = less effect of the substance).
Chain of human ether-à-go-go-related gene (hERG) potassium channel (Q12809 whole entry, looked up): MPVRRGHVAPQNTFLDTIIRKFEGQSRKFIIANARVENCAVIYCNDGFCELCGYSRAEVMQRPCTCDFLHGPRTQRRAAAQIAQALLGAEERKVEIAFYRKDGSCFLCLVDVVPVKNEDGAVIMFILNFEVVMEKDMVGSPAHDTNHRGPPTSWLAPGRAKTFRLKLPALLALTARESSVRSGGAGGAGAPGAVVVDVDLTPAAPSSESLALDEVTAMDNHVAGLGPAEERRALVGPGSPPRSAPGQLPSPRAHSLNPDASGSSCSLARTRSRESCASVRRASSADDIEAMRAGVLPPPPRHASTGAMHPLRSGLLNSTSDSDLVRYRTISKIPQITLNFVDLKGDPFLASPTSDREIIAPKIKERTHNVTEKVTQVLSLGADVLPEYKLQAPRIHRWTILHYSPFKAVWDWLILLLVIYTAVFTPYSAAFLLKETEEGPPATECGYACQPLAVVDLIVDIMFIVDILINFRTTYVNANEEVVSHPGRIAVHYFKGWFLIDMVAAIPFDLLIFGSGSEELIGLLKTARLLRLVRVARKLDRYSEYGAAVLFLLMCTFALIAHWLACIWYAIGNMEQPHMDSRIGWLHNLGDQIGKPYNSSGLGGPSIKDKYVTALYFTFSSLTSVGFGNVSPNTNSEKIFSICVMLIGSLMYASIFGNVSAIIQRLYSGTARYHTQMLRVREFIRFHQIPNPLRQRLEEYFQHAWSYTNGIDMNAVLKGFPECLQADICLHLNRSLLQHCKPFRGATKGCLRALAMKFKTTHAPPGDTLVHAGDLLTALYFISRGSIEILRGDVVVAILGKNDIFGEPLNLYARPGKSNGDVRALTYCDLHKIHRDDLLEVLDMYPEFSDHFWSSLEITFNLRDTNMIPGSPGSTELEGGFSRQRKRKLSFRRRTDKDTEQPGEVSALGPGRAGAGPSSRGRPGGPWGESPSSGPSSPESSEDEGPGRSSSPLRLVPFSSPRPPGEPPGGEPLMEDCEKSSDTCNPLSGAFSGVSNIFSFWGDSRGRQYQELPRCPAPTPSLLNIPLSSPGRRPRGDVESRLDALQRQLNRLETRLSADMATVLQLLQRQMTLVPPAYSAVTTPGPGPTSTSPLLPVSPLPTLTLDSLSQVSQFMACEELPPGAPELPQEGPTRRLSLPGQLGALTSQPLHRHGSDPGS
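Note: peak tail current of the secondary pulse compared with the same well before compound.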

Structure (SMILES) | hERG current change (%, negative = inhibition) at 10uM
Cc1ccccc1NC(=O)CSc1nnc(-c2ccccc2)n1-c1ccccc1 | -51.4%
c1cnc(N2CCSCC2)nc1 | 0.773%
COC(=O)CCC(=O)Nc1ccccc1C(=O)Nc1ccccc1 | 9.16%
COc1ccccc1CCN1CCCC(CN(C)C(=O)c2ccco2)C1 (stereo not drawn) | -68.9%
COc1ccc2no[n+]([O-])c2c1 | 28.1%
Cn1c(N)c(C(=O)COC(=O)CSc2ccc3ccccc3c2)c(=O)n(C)c1=O | -1.77%
COc1ccc(OCCOc2ccc(/C=C3\C(=N)N4N=C(C)SC4=NC3=O)cc2)cc1 | 6.54%
O=C1CC(Sc2nnc(-c3ccccc3)o2)C(=O)N1c1ccccc1 (stereo not drawn) | 3.12%
Cl.OC(CNCCCN1CCCCC1)COc1ccccc1 (stereo not drawn) | -4.25%
CCOC(=O)C1CCN(Cc2ccccc2C)CC1 | 0.665%
COc1ccc(C(=O)C2CCCN(Cc3cccn3-c3ccccn3)C2)c(OC)c1 (stereo not drawn) | -74.6%
O=C(NCCCN1CCOCC1)c1cc2c([nH]c3ccccc32)c(-c2cccc(Br)c2)n1 | -40.8%
Cn1c(N2CCCC2)nc2c1c(=O)n(Cc1cccc(F)c1)c(=O)n2C | -19.6%
CC1CCN(C(=O)c2ccc3c(c2)NC(=O)CN3)CC1 | 8.49%
CCN(CC(=O)Nc1ccc(NC(C)=O)cc1)C(=O)COc1ccc2ccccc2c1 | -10.1%
O=C(NN=C1C2CC3CC1CC(Cl)(C3)C2)c1cccs1 | 8.54%
O=C(Nc1c(C(=O)N2CCN(c3ccccn3)CC2)oc2ccccc12)c1ccc([N+](=O)[O-])cc1 | -51%
C=CCn1c(SCC(=O)Nc2cccc3ccccc23)nc(O)c(CC)c1=O | 3.7%
CCOc1ccc(NC(=S)N(CCCN2CCCC2)Cc2cccn2Cc2ccc(Cl)cc2)cc1 | -58.4%
O=C(CN1C(=O)/C(=C/c2ccccc2)SC1=S)Nc1ncc(Cc2ccccc2)s1 | 7.31%
Cc1cc(NC(=O)CCN2CCN(C)CC2)ccc1Br.Cl | -7.85%
CN1CCC(=O)N([C@H](CSc2ccccc2)Cc2ccccc2)CC1 | -45.8%

Structure (SMILES) | hERG current change (%, negative = inhibition) at 10uM
Cc1nnc(SCC(=O)NC(=O)NCc2ccco2)n1Cc1ccccc1 | -6.26%
Cc1nn(S(=O)(=O)c2ccc(Cl)cc2)c(C)c1S(=O)(=O)N1CCOCC1 | 20.9%
Cc1ccc(CNC(=O)CSc2nc3ccsc3c(=O)n2NC(=O)c2ccccc2)cc1 | -9.41%
S=C1SCN(Cc2cccnc2)CN1Cc1ccccc1 | -54.7%
COCCN1C(=O)N(c2cccc(C)c2)C(=O)C1CC(=O)Nc1cc(OC)cc(OC)c1 (stereo not drawn) | 10.2%
Cc1ccc(C(=O)N2CCN(C)CC2)cc1S(=O)(=O)N1CCCCCC1 | -25.9%
COc1ccc(N2CCN(C(=O)CSc3ccccc3N)CC2)cc1 | 3.07%
COc1ccc(C(=O)Nc2ccccc2N2CCOCC2)cc1S(=O)(=O)N1CCCC1 | -24.5%
Cc1c(C(=O)N2CCN(c3ccccc3F)CC2)sc2ncn(CC(=O)N3CCOCC3)c(=O)c12 | -3.64%
Cc1cc(=O)oc2cc(OC(C)C(=O)NCCCn3ccnc3)ccc12 (stereo not drawn) | 9.44%
CN(CC(=O)Nc1ccccc1Cl)C(=O)COC(=O)c1nc(Cl)ccc1Cl | -20%
Cc1ccc2[nH]c(=O)c(CN(Cc3ccco3)C(=O)N3CCOCC3)cc2c1 | -0.449%
CCCN1Cc2cccc(C(=O)N3CCN(c4cc(Cl)ccc4C)CC3)c2C1=O | -52.5%
Cc1ccc(-n2nc3c(=O)n(C(C)C(=O)NCc4ccccc4Cl)nc(C)c3c2C)cc1 (stereo not drawn) | -35.5%
O=C(CCCc1c[nH]c2ccccc12)Nc1ncccc1O | 14.7%
CCC(C)Nc1nc(-c2cccc(OC)c2O)nc2ccccc12 (stereo not drawn) | -5.73%
O=c1c2sccc2nc(SCc2cc(=O)n3cc(Cl)ccc3n2)n1Cc1ccccn1 | -26.2%
Cl.c1ccc(-c2nc(NCCCn3ccnc3)c3oc4ccccc4c3n2)cc1 | -4.89%
CCc1cccc(NC(=O)C2CCCN2S(=O)(=O)c2cccc3cccnc23)c1 (stereo not drawn) | -10.4%
CN(C)c1ccc(C(CC(=O)O)NC(=O)c2ccc(Cl)cc2)cc1 (stereo not drawn) | -9.38%
O=C(CN1C(=O)NC2(CCCCC2)C1=O)N1CCN(S(=O)(=O)c2ccccc2)CC1 | 13.8%
COc1ccc(CCn2c(SCCN3CCCCC3)nc3ccccc3c2=O)cc1OC | -53.3%

Structure (SMILES) | hERG current change (%, negative = inhibition) at 10uM
N#Cc1ccc(NC(=O)CN2C(=O)NC(Cc3ccccc3)C2=O)cc1 (stereo not drawn) | -57.7%
C=CCn1c(CCNC(=O)c2cccs2)nnc1SCC(=O)c1ccc(Br)cc1 | -67.1%
COc1ccc(CCN(Cc2cc3ccc(C)cc3n3nnnc23)C(C)=O)cc1OC | -32.7%
CCCNC(=O)NC(=O)CSc1ncc(C(F)(F)F)cc1Cl | 12.6%
CC#CC[N+](C)(C)CCCCCCCC.[Br-] | -40.1%
CC(CCc1ccccc1)NC(=S)NC1CCCCC1 (stereo not drawn) | 12%
CN(C)CCNC(=S)Nc1ccc(F)c(F)c1F | 22.3%
O=C(NCCc1csc(-c2ccccc2)n1)c1ccccc1F | -49.5%
C=CCN1C(=O)c2ccc(C(=O)N(CC)CC(=O)Nc3ccc(OC)cc3)cc2C1=O | -20%
CC1(C)Cc2nc3oc4c(NCc5ccccc5)ncnc4c3cc2CO1 | -10.7%
Cc1nc2cc(-c3ccccc3)nn2c(C)c1CCC(=O)N1CCN(c2ccccc2)CC1 | -65.7%
O=C(NCc1ccncc1)Nc1cc(Cl)ccc1Cl | -8.6%
Cc1occc1-c1nnc(SCC(=O)NCC2CCCO2)n1C (stereo not drawn) | -2%
Cc1ccccc1-n1c(C)cc(/C=N/Nc2ccc([N+](=O)[O-])cn2)c1C | 17.4%
O=C(CSc1nccc(=O)[nH]1)N1CCOCC1 | 3.03%
CCOc1ccc2nc(NC(=S)N(C)C)sc2c1 | 13%
COCCN(CC1CCCN(C2Cc3ccccc3C2)C1)C(=O)c1cccs1 (stereo not drawn) | -68.5%
C=CCn1c(CCNC(=O)c2ccccc2F)nnc1SCC(=O)Nc1nc(C)cs1 | -5.2%
CCCCCC(O)(CCN1CCCCC1)c1ccccc1.Cl (stereo not drawn) | -82.4%
COC(=O)c1ccc(-c2nc(CN3CCCN(C(=O)c4ccco4)CC3)c(C)o2)cc1 | -41.4%
O=C(NCCc1ccccc1)C(=O)NCC(c1ccco1)N1CCOCC1 (stereo not drawn) | 23.8%
CNc1cc(NS(=O)(=O)c2ccc(N)cc2)nc(NC)n1.Cl | -61.4%

Structure (SMILES) | hERG current change (%, negative = inhibition) at 10uM
COc1ccc(Br)cc1CN1CCN(C(=O)c2ccc(OC)c(OC)c2)CC1.O=C(O)C(=O)O | -38.1%
CCCCN(C(=O)c1ccc(S(=O)(=O)N2CCCC2)cc1)C1CCS(=O)(=O)C1 (stereo not drawn) | -0.0452%
CCCCn1c(N)c(N(CCOC)C(=O)c2c(CC)noc2C)c(=O)[nH]c1=O | 19.9%
Cc1ccc(NC(=O)c2ccc3c(=O)n4c(nc3c2)CCCCC4)cc1F | -24.6%
C=CCC1(Nc2ccccc2)CC(C)N(C)CC1C.O=C(O)C(=O)O (stereo not drawn) | -21.1%
CSc1nc(SCC(=O)NCc2ccco2)c2c3c(sc2n1)CN(C)CC3 | -0.986%
CCN1CCN(c2nc(N)c([N+](=O)[O-])c(Nc3cccc(C)c3)n2)CC1 | -45%
CC(NC(=O)COC(=O)c1cn(-c2ccccc2)nc1-c1cccs1)c1ccccc1 (stereo not drawn) | 0.115%
O=C(O)CCc1nc2cc(Cl)ccc2n(Cc2ccccc2)c1=O | 22.2%
Cc1ccc(C(=O)Nn2cnnc2)cc1Cl | 16.3%
CCCn1ncc(CN2CCC(C(=O)Nc3cccc(-c4cccc(F)c4)c3)CC2)c1C | -71.7%
COc1cc(C(=O)N2CCN(C(=O)C3CC3)CC2)cc(OC)c1OC | 3.78%
O=C(O)C1CCCN(S(=O)(=O)c2ccc(-c3ccc(=O)[nH]n3)s2)C1 (stereo not drawn) | 16.5%
CCN(Cc1ccc(OC)c(COC)c1)CC1CCCN(CCc2cccc(F)c2)C1 (stereo not drawn) | -67.7%
Cc1ccccc1OCC(O)CN1C(=O)c2ccccc2C1=O (stereo not drawn) | 4.28%
O=C1COc2ccc3ccccc3c21 | -4.35%
CN(C)CCCN(C(=O)c1cc(Cl)sc1Cl)c1nc2cc3c(cc2s1)OCO3.Cl | -41.9%
O=C(Nc1nnc(-c2ccccc2Cl)s1)c1ccccc1F | 10.9%
COc1ccc(Cl)cc1Nc1nc(C)cc(C)c1C(N)=O | 14.3%
COc1ccc(CNc2ccc(S(N)(=O)=O)cc2)cc1 | -52.6%
COCCCNC(=O)Cn1nc(-c2ccccc2OC)ccc1=O | 18%
